Records with an inconclusive call do not appear. Active and inactive are the calls of the source. Calls come from the whole dose curve; as a rule, active = well fitted curve in the direction sought with a large enough effect in the repeat runs; inconclusive = weak or mixed curves; inactive = no such curve, though single readings can be large; an effect the other way counts as inactive or inconclusive.

The text below walks through data of PubChem BioAssay (Tox21).

The target in assay [1] is Cytochrome P450 2D6 (Homo sapiens) (UniProt P10635). The assay is described as follows: Cytochrome P450 Family 2 Subfamily D Member 6 (CYP2D6) small molecule antagonists: luciferase reporter qHTS assay (AID 1671196). Note: nearly all actives have a fitted effect of over 50% in size. The method in brief:
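CYP2D6 enzyme–substrate mix was held with compound for 10 min at room temperature, then NADPH regeneration solution was added and the reaction ran 1 h at room temperature. Luciferin product was detected by luminescence after 20 min with detection reagent.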
On the technique in general: In a reporter assay the amount or activity of a reporter protein is the signal.

Assay [2] has as its target Cytochrome P450 2C19 (Homo sapiens) (UniProt P33261). As to the kind of experiment: Cytochrome P450 Family 2 Subfamily C Member 19 (CYP2C19) small molecule antagonists: luciferase reporter qHTS assay (AID 1671197). Note: nearly all actives have a fitted effect of over 65% in size. The method in brief:
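First, compounds are pinned into enzyme-substrate mix and held 10 min at room temperature. Second, NADPH regeneration solution is added and plates incubate 1 h at 37C. Third, detection reagent is added and luminescence read after 20 min.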

Assay [3] has as its target Cytochrome P450 2C9 (Homo sapiens) (UniProt P11712). The assay is described as follows: Cytochrome P450 Family 2 Subfamily C Member 9 (CYP2C9) small molecule antagonists: luciferase reporter qHTS assay (AID 1671198). Note: nearly all actives have a fitted effect of over 50% in size. The method in brief:
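CYP2C9 activity was measured with a P450-Glo proluciferin substrate. Enzyme–substrate mix was held with compound for 10 min at room temperature, then NADPH regeneration solution was added for 1 h at 37C. Luciferin product was read as luminescence.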

Assay [4] has as its target Cytochrome P450 1A2 (Homo sapiens) (UniProt P05177). As to the kind of experiment: Cytochrome P450 Family 1 Subfamily A Member 2 (CYP1A2) small molecule antagonists: luciferase reporter qHTS assay (AID 1671199). Note: nearly all actives have a fitted effect of over 50% in size. The method in brief:
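Human CYP1A2 activity measured with a P450-Glo proluciferin substrate; compounds in DMSO preincubated 10 min at room temperature with enzyme-substrate mix, then NADPH regeneration system added for 1 h. Luciferin detection reagent, 20 min, luminescence read.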

In assay [5] the target is Voltage-gated inwardly rectifying potassium channel KCNH2 (Homo sapiens) (UniProt Q12809). As to the kind of experiment: Human Ether-a-go-go-Related Gene (hERG) channel small molecule antagonists: fluorescence cell-based qHTS assay (AID 1671200). Note: nearly all actives have a fitted effect of over 50% in size. The method in brief: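 hERG-U2OS cells plated overnight at 37 C, loaded with FluxOR II dye 1 h at RT in dark; after 10 min, thallium stimulus added. Fluorescence (480/540 nm) read kinetically for 2 min at 1 s intervals.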

For assay [6], the target named is Cytochrome P450 3A4 (Homo sapiens) (UniProt P08684). As to the kind of experiment: Cytochrome P450 Family 3 Subfamily A Member 4 (CYP3A4) small molecule antagonists: luciferase reporter qHTS assay (AID 1671201). Note: nearly all actives have a fitted effect of over 50% in size. The essentials:
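P450-Glo CYP3A4 luminescent assay: compounds preincubated 10 min at room temperature with enzyme and proluciferin substrate, NADPH regeneration added, 1 h room-temperature reaction, stopped with luciferin detection reagent; luminescence read after 20 min. Ketoconazole positive control.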
Potency is the fitted concentration of half-maximal effect.

Chain of Cytochrome P450 2D6 (Homo sapiens) (P10635 whole entry, looked up): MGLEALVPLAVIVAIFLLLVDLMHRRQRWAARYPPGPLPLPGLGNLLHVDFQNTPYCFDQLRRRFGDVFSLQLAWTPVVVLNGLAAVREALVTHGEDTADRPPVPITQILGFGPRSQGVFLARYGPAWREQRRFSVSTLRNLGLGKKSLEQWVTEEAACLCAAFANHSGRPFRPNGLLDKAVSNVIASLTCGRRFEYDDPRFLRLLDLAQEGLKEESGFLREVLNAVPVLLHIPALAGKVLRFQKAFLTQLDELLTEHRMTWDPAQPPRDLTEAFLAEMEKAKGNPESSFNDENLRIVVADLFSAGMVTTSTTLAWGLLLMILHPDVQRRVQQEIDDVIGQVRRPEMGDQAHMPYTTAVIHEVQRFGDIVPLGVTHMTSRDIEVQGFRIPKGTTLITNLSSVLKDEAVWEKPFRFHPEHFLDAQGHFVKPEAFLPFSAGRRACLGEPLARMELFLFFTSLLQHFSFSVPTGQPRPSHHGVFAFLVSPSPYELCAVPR
Chain of Cytochrome P450 1A2 (Homo sapiens) (P05177 whole entry, looked up): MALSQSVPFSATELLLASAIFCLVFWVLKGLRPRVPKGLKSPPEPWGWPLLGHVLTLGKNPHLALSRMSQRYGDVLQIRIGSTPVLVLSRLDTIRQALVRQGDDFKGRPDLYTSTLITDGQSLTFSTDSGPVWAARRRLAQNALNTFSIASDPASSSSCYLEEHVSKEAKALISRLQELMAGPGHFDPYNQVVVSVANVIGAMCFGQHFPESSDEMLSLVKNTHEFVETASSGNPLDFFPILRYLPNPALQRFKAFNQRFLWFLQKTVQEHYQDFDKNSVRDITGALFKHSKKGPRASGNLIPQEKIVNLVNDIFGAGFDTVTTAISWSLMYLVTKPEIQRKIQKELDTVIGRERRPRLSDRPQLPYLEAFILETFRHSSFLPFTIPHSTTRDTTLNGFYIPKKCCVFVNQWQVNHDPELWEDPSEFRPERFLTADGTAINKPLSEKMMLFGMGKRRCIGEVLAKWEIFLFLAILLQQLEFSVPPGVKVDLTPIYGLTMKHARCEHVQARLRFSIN
Chain of Cytochrome P450 2C19 (Homo sapiens) (P33261 whole entry, looked up): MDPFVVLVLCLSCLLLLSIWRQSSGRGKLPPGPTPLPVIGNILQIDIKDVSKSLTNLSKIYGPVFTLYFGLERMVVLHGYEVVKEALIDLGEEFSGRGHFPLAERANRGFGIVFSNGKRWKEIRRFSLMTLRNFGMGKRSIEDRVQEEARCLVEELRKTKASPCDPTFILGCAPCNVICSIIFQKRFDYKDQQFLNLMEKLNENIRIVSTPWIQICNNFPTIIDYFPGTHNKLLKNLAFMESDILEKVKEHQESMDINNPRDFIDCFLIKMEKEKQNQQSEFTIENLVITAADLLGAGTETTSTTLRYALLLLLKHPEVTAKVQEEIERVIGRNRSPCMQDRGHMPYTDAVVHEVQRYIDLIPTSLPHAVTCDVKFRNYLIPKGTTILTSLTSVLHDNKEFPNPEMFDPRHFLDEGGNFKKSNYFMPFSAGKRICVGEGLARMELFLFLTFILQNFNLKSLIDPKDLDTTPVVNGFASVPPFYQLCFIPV
Chain of Cytochrome P450 3A4 (Homo sapiens) (P08684 whole entry, looked up): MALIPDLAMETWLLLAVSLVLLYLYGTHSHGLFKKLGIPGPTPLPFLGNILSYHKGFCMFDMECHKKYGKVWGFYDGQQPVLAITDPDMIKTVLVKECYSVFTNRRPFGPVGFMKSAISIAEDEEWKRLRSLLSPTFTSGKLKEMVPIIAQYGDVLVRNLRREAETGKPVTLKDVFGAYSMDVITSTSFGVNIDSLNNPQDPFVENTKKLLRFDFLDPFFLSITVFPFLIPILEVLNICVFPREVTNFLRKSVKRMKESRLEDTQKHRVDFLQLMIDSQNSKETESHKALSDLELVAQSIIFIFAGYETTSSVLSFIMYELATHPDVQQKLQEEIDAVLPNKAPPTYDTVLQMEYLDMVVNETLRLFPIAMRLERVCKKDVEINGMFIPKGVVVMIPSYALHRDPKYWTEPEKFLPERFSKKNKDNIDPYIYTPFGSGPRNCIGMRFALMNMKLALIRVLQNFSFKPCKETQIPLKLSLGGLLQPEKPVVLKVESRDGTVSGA
Chain of Voltage-gated inwardly rectifying potassium channel KCNH2 (Homo sapiens) (Q12809 whole entry, looked up): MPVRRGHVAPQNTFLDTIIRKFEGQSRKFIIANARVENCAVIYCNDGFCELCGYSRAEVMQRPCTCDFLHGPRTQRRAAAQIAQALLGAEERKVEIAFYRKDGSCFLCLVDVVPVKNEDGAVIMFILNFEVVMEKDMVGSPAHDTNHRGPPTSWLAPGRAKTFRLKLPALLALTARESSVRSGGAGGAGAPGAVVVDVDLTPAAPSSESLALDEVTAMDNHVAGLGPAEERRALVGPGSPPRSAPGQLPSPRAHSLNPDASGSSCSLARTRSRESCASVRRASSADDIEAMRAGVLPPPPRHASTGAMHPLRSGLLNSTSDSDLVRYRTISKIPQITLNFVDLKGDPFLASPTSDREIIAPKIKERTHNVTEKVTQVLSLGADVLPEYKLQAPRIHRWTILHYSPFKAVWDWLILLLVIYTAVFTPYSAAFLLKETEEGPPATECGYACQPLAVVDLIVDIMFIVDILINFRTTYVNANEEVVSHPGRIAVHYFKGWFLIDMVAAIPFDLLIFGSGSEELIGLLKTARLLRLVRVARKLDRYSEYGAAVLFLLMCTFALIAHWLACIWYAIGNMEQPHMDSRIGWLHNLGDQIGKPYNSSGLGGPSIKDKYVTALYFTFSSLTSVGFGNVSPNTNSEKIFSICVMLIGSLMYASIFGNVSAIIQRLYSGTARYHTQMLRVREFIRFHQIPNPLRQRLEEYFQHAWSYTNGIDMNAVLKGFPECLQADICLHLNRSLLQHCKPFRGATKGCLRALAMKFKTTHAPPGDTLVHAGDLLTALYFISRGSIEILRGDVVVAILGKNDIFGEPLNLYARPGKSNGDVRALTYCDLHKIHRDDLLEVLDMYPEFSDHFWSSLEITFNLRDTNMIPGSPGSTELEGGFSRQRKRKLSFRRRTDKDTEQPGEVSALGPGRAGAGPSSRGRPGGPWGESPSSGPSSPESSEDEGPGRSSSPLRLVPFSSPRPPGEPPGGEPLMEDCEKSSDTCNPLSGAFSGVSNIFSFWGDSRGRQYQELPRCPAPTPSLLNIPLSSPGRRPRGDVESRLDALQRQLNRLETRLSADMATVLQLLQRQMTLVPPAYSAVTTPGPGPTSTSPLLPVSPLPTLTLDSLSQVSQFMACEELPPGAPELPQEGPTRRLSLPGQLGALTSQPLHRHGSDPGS
Chain of Cytochrome P450 2C9 (Homo sapiens) (P11712 whole entry, looked up): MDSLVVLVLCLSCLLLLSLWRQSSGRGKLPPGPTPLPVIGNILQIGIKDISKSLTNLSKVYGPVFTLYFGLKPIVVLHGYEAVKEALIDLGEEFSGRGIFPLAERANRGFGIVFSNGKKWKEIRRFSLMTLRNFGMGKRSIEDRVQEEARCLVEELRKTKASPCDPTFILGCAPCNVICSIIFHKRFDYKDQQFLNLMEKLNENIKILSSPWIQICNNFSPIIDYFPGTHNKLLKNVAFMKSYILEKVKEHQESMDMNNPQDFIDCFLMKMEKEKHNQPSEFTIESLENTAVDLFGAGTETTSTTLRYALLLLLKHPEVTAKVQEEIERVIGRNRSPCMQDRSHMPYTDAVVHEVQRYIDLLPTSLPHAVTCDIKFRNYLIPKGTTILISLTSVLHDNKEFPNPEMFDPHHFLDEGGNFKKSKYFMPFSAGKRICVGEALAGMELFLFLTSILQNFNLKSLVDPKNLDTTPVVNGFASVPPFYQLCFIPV

Take `CCCC(C(=O)OCCN(CC)CC)(c1ccccc1)c1ccccc1`: the Potency in assay [1] is 0.275 µM (active); in assay [2], 21.9 µM (active); in assay [3] it was 13.8 µM (active); in assay [5] it was 8.49 µM (active). In assay [4], the Potency result was “inactive”.

For the compound `CN1CC(=O)N2[C@H](c3ccc4c(c3)OCO4)c3[nH]c4ccccc4c3C[C@@H]2C1=O`, the Potency entry in assay [1] and in assay [2] was “inactive” throughout.

As to `CCCCCCCCCCCCCCN(CCO)CCO`, the Potency is 7.96 µM (active) in assay [1], 79.6 µM (active) in assay [2], 31.7 µM (active) in assay [3] and 17.8 µM (active) in assay [4].

`CC(CO)CO`: the Potency entry in assay [1], in assay [2], in assay [3], in assay [4], in assay [5] and in assay [6] was “inactive” throughout.

Take `COc1cc(C(=O)NC2CCN(C)CC2)ccc1Nc1ncc2c(n1)N(C1CCCC1)CC(F)(F)C(=O)N2C`: the Potency entry in assay [1], in assay [4] and in assay [5] was “inactive” in each case. Further, the Potency in assay [2] is 51.7 µM (active); in assay [3], 29.1 µM (active).

Consider `O=c1[nH]c2ccc(Cl)cc2o1`, for which the Potency result in assay [1], in assay [3], in assay [5] and in assay [6] was “inactive” each time. Also, the values for the Potency in assay [2] and in assay [4] were 79.6 µM (active) and 10 µM (active), respectively.

For `COc1ncnc(NS(=O)(=O)c2ccc(N)cc2)c1OC`, the Potency entry in assay [1], in assay [2], in assay [3], in assay [4], in assay [5] and in assay [6] was “inactive” each time.

`CN1CCCC(CC2c3ccccc3Sc3ccccc32)C1` (stereo not given): the figures for the Potency in assay [1], in assay [2] and in assay [5] were 0.389 µM (active), 7.76 µM (active) and 4.77 µM (active), respectively. For the same compound, the Potency entry in assay [3], in assay [4] and in assay [6] was “inactive” in each case.

As to `COc1ccc(OC(=O)N(CC(=O)O)Cc2ccc(OCCc3nc(-c4ccccc4)oc3C)cc2)cc1`, the Potency entry in assay [1], in assay [2], in assay [5] and in assay [6] was “inactive” each time. Further, the Potency in assay [3] was 13.8 µM (active); in assay [4] it was 17.4 µM (active).

As to `CC(=O)Nc1cc(S(=O)(=O)O)cc2cc(S(=O)(=O)O)c(N=Nc3ccccc3)c(O)c12`, the Potency in assay [1] was 35.6 µM (active); in assay [2] it was 39.9 µM (active); in assay [3] it was 35.6 µM (active); in assay [4], 31.7 µM (active). Besides, the Potency entry in assay [5] is “inactive”.

Regarding `CCCCCCCCC(CCCCCC)C(=O)O` (stereo not given), the Potency entry in assay [1], in assay [4], in assay [5] and in assay [6] was “inactive” throughout. In addition, the Potency in assay [2] was 35.6 µM (active); in assay [3], 25.2 µM (active).

For the compound `CC(CC1c2ccccc2CCc2ccccc21)CN(C)C` (stereo not given), the Potency was 0.977 µM (active) in assay [1] and 8.71 µM (active) in assay [2]. Also, the Potency entry in assay [3] and in assay [4] was “inactive” throughout.

As to `O=[N+]([O-])c1ccc(Nc2ccc(Nc3ccccc3)c(S(=O)(=O)O)c2)c([N+](=O)[O-])c1`, the Potency entry in assay [1], in assay [2], in assay [4], in assay [5] and in assay [6] was “inactive” in each case. Further, in assay [3], the Potency was 35.6 µM (active).

For `O=C(O)C[C@H](NC(=O)OCc1ccccc1)C(=O)O`, the Potency result in assay [1], in assay [2], in assay [3], in assay [4], in assay [5] and in assay [6] was “inactive” each time.

As to `CCCCC(CC)COP(=O)(O)O` (stereo not given), the Potency result in assay [1], in assay [4], in assay [5] and in assay [6] was “inactive” each time. Besides, the Potency in assay [2] and in assay [3] was 40.6 µM (active) in each case.

With `O=[N+]([O-])c1ccc(O/N=C/c2cc(Br)c(O)c(Br)c2)c([N+](=O)[O-])c1`, the Potency entry in assay [1], in assay [4], in assay [5] and in assay [6] was “inactive” each time. Besides, the Potency in assay [2] is 79.3 µM (active); in assay [3], 9.98 µM (active).

Take `N#CCCN(CCO)CCO`: the Potency result in assay [1], in assay [2], in assay [3], in assay [4], in assay [5] and in assay [6] was “inactive” each time.

Turning to `C/C=C/C=C/C=O`, the Potency result in assay [1], in assay [2], in assay [3], in assay [4], in assay [5] and in assay [6] was “inactive” each time.

In the case of `CN1C(C(=O)Nc2ccccn2)=C(O)c2sccc2S1(=O)=O`, the Potency result in assay [1], in assay [2], in assay [4], in assay [5] and in assay [6] was “inactive” each time. For the same compound, the Potency in assay [3] was 13.8 µM (active).

With `Cc1cc2c(OCC(CNC(C)(C)C)OC(=O)c3ccccc3)cccc2[nH]1` (stereo not given), the Potency in assay [1] was 0.692 µM (active); in assay [2], 38.9 µM (active); in assay [3], 7.76 µM (active). The Potency entry in assay [4] is “inactive”.

For the compound `CC(C)Nc1cccnc1N1CCN(C(=O)c2cc3cc(NS(C)(=O)=O)ccc3[nH]2)CC1`, the Potency was 5.49 µM (active) in assay [1], 9.77 µM (active) in assay [2], 2.75 µM (active) in assay [3] and 9.52 µM (active) in assay [5]. Also, the Potency result in assay [4] is “inactive”.

As to `Nc1ccc(N=Nc2ccccc2)c(N)c1`, the Potency is 2.2 µM (active) in assay [1]; 24.7 µM (active) in assay [2]; 31 µM (active) in assay [3]; 7.8 µM (active) in assay [4]; 17 µM (active) in assay [5]; 11 µM (active) in assay [6].

`N#CCc1ccc(Cl)cc1Cl`: the Potency result in assay [1], in assay [3], in assay [5] and in assay [6] was “inactive” each time. The Potency in assay [2] was 79.6 µM (active); in assay [4], 22.4 µM (active).

On to `COC(=O)C1=C(C)NC(C)=C(C(=O)O[C@@H]2CCCN(Cc3ccccc3)C2)[C@@H]1c1cccc([N+](=O)[O-])c1`, for which the Potency in assay [1] is 15.5 µM (active); in assay [2], 4.9 µM (active); in assay [3] it was 0.871 µM (active).

`O=c1cc(-c2ccccc2)oc2ccc3ccccc3c12`: the Potency in assay [1] was 5.64 µM (active); in assay [2], 3.56 µM (active); in assay [3], 3.17 µM (active); in assay [4], 5.64 µM (active); in assay [6] it was 17.8 µM (active). Also, the Potency entry in assay [5] is “inactive”.

For the compound `Oc1ccc(Cl)c2cccnc12`, the Potency entry in assay [1], in assay [2], in assay [3], in assay [4], in assay [5] and in assay [6] was “inactive” throughout.

Take `CCCCCCCC/C=C\CCCCCCCCCCCC(=O)O`: the Potency result in assay [1], in assay [2], in assay [3], in assay [4], in assay [5] and in assay [6] was “inactive” in each case.
